# High-throughput results (PubChem BioAssay)
# aSyn UTR act: Activators via SNCA 5'UTR binding, MLPCN | alpha-synuclein 5'UTR reporter, activators screen | activity score, % (tested at 7.5 µM), hits read low | 7.1% of 300,000 active | AID 1814, 2009; in the data active = activity score below about -60%
# A number is an active result; - = inactive. These entries were drawn from the full list.
SMILES,aSyn UTR act
CC(=O)c1c(C)[nH]c(C(=O)Nc2ccc(Cl)cc2)c1C,-195
Nc1nc(N)nc(COc2ccccc2)n1,-106
c1ccn2c(c1)nc1c2nc2ccccn21,-189
Cc1cc(C(=O)NCCC2=CCCCC2)c(C)o1,-123
Cc1cccc(-c2nc(N)nc(N)n2)c1,-74
Cc1csc(NC(=O)/C=C/c2ccco2)n1,-168
Cc1ccc2nc(NC(=S)NC(=O)c3cccs3)sc2c1,-104.0
CC(C)(C)c1ccc(/C=C/C(=O)N2CCOCC2)cc1,-146.9
CNC(=O)c1sc(-c2ccccc2)nc1C,-78.1
Cc1ccc(-c2nn(-c3ccccc3)cc2C=C2C(=O)CC(C)(C)CC2=O)cc1,-94
COc1ccc(N(C(=O)c2cc3ccccc3oc2=O)C2C=CS(=O)(=O)C2)cc1 (configuration not stated),-61.8
Clc1ccc(-n2ncc3c(NCc4ccccn4)ncnc32)cc1,-123
Cc1ccnc(NC(=O)c2ccc(Cl)s2)c1,-104.5
Clc1ccc(/C=C/c2ncc[nH]2)c(Cl)c1,-169
O=C1N=C(N2CCCCC2)S/C1=C\c1cn[nH]c1-c1ccccc1,-78
CC1(C)OC2OC(COC(=O)c3ccccc3)C3OC(C)(C)OC3C2O1 (configuration not stated),-88.7
CCOC(=O)c1cccc(NC(=O)c2cncc(Br)c2)c1,-82
COc1ccc(OC)c(Cc2nnc(CCC(=O)N3CCN(C4CCCC4)CC3)o2)c1,-74.0
COc1ccc(NC(=O)Nc2ccc(F)c(Cl)c2)cc1,-140.3
Cc1nnc(NC(=O)c2ccc3ccccc3c2)s1,-145
CCOC(=O)C1CCCN(Cc2cc(=O)oc3cc(C)ccc23)C1 (configuration not stated),-75
Cc1ccc(C(=O)NC(=S)Nc2cccc3nsnc23)cc1,-100
Cc1cccc(Nc2nnc(SC/C(O)=C(\C#N)c3nc4ccccc4[nH]3)s2)c1C,-63
CC(C)(C)NC(=O)CN(C(=O)CNS(=O)(=O)c1ccccc1)c1ccc2c(c1)OCCO2,-86.3
O=C(Nc1ccccc1)C1=C[C@@H](c2ccc(Br)cc2)C[C@@H](OCCCCO)O1,-94.8
SMILES,aSyn UTR act
CC(C)COc1ccc(-c2nnc(-c3ccco3)o2)cc1,-
CC(C)(C)c1ccc(S(=O)(=O)CCc2ccccn2)cc1,-96
Cc1ccc(NC(=O)n2ncc3c(C)cccc32)c(C)c1,-108.1
CC(=O)NC(CC(=O)Nc1ccc2c(c1)OCCO2)c1ccccc1 (configuration not stated),-76.5
CCN(CCn1cccn1)C(=O)CCc1nnc(-c2ccccc2)o1,-73
Cc1ccc(NC(=O)C(=O)N2CCCC2)cc1Cl,-106.7
O=C(N/N=C/c1cccs1)c1c[nH]c2ccccc12,-158
COc1ccc(C2CC(c3ccc4ccccc4c3)=NN2C(=O)CN2CCC(C(N)=O)CC2)cc1 (configuration not stated),-134
COc1ccccc1C(=O)Nc1ccc2c(C)cc(=O)oc2c1,-154
Cc1ccc(CSc2ncnc3c2cnn3-c2ccc(C)cc2)cc1,-93
Cc1ccccc1NC(=O)c1cnc2ccccn2c1=O,-
Cc1cc(C)n2cc(CSc3nc4ccccc4s3)nc2n1,-107
O=C(COc1ccccc1)Nc1ccccc1F,-139.5
CC(C)(C)c1ccc(C(=O)Nc2sc3c(c2C(=O)O)CCC3)cc1,-
COc1ccc(NC(=O)c2ccccn2)cc1OC,-88
Oc1ccc(/C=C/c2cnccn2)cc1,-171
Cn1c(=O)c(C(=O)c2ccc(S(C)(=O)=O)c(Cl)c2Cl)c(O)c2ccccc21,-85
Fc1ccc(/C=N/NC(=S)Nc2ccc(Cl)cc2)cc1F,-132
Cc1ccc(N/N=C/c2ccc3c(c2)OCCO3)cc1Cl,-87
NC(=O)COc1c(-c2ccc(Br)o2)oc2ccccc2c1=O,-62
C=CCNC(=S)NC(=O)c1oc2ccccc2c1C,-155
O=C(c1ccccc1)N1C(=O)C(c2ccccc2)Oc2ccccc21 (configuration not stated),-
COc1cc(/C=N/NC(=O)c2nnn(-c3nonc3N)c2C(C)C)ccc1OCc1ccccc1,-82
Cn1cccc1-c1nc2ccccc2[nH]1,-114
O=c1[nH]cccc1-c1nc2ccccc2[nH]1,-132
SMILES,aSyn UTR act
O=C(COC(=O)c1ccccc1-n1cnnn1)c1ccc(F)cc1,-145.2
C/C(=N\NC(=O)c1c[nH]c2ccccc12)c1ccco1,-173.8
CCOc1ccc2c(c1)c(N=Nc1cccc(C(=O)O)c1)c(O)n2C,-179.4
COc1cccc(-c2cc(=O)c3cc(NC(=O)c4ccc(Cl)cc4)ccc3[nH]2)c1,-68
CCc1ccc(N(C(=O)c2csnn2)C(C(=O)NC(C)(C)CC)c2ccccn2)cc1 (configuration not stated),-69
c1cncc(CNc2cccc(-c3nc4ccccc4[nH]3)c2)c1,-145
CC#CCCCC(=O)Nc1ccccc1C(=O)O,-75.3
CCn1c2ccccc2c2cc(NC(=O)CN(C)CC(=O)Nc3ccc(N4CCOCC4)cc3)ccc21,-143.3
Cc1cc2nc(/C=C/c3cccnc3)[nH]c2cc1C,-
CSc1ccc(C2C(C(=O)c3ccco3)=C(O)C(=O)N2c2nnc(SC)s2)cc1 (configuration not stated),-62
Cc1ccc2c(CN(C)Cc3cccc(F)c3)cc(=O)oc2c1,-124
O=C1N=C(N2CCCCC2)S/C1=C\c1ccccc1F,-143.0
Cc1ccc(C(=O)N/C(=C\c2ccc(-c3ccccc3[N+](=O)[O-])o2)C(=O)NCCCN2CCOCC2)cc1,-
Cc1cc(C(=O)Nc2nc3ccc(Cl)cc3s2)nn1C,-128
COC(=O)c1c(C)[nH]c(C(=O)/C=C/c2ccccc2)c1C,-107
C/C(=N\NC(=O)c1nnn(-c2nonc2N)c1CN1CCc2ccccc21)c1ccccc1O,-
O=C(CCc1ccccc1)Nc1ccc(F)cc1F,-68
Cc1cc(NC(=O)c2cccs2)ncc1NC(=O)C(C)C,-145
CN(C1=C(N2CCOCC2)C(=O)c2ccccc2C1=O)c1ccccc1,-
O=C(c1cc(-c2ccc(Cl)c(Cl)c2)on1)N1CCOCC1,-151
CCC(=O)Nc1ccc(OCc2nc3ccccc3s2)cc1,-125
Cc1[nH]c2ccccc2c1/C=N/Nc1nc2ccccc2[nH]1,-228.4
c1ccn2c(SCc3ccc4c(c3)OCO4)nnc2c1,-93
CCc1ccc2[nH]c(=O)c(CN(Cc3ccccc3OC)C(=O)Nc3ccccc3OC)cc2c1,-72
Cc1cc(C)c2nc(NC(=O)c3ccc([N+](=O)[O-])o3)sc2c1,-144
SMILES,aSyn UTR act
OC1CCN(C(=S)Nc2ccc(Nc3ccccc3)cc2)CC1,-116.3
COc1cccc2c1C(=O)c1c(O)c3c(c(O)c1C2=O)C[C@@](O)(C(=O)CO)C[C@@H]3O[C@H]1C[C@H](N)[C@H](O)[C@H](C)O1,-
Oc1ccc(/C=N/NC(=S)Nc2cccnc2)cc1O,-141
O=C(Nc1n[nH]c(=S)s1)c1ccc2ccccc2c1,-115
CN1N=C2c3ccccc3CCC2C1c1ccc(F)cc1 (configuration not stated),-109.6
C/C(=N\NC(=S)Nc1cccc(C)c1)c1ccco1,-188.6
